According to PubChem BioAssay (Tox21):
Records with an inconclusive call do not appear. Where a call stands in place of a potency, no number is given. Active and inactive are the calls of the source. Calls come from the whole dose curve; as a rule, active = well fitted inhibition curve with a large enough effect in the repeat runs; inconclusive = weak or mixed curves; inactive = flat fitted curve, though single readings scatter.

assay: qHTS assay to identify small molecule HDAC inhibitors (AID 1259364); conditions: HCT-116 HDAC-Glo I/II luminescence, 2 h; series mostly up to 92.4 µM;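 note: wild-type HCT-116 cells with endogenous class I/II HDAC activity; top concentration of the series differs between compounds; nearly all actives have a fitted effect of over 45% in size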
Procedure, shortened: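 After a 2 hr compound incubation (37C, 5% CO2), HCT-116 cells seeded at 1,500/well the day before received HDAC-Glo reagent; signal read as luminescence after 30 min at room temperature.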

Row | Compound | Potency | activity change, negative = inhibition
1 | Nc1nc2c(ncn2COCCO)c(=O)[nH]1 | inactive | –
2 | CC(C)NC[C@@H](O)COc1ccc(CC(N)=O)cc1 | inactive | –
3 | COC(C)=O | inactive | –
4 | CCc1cccc(CC)c1NC(=O)CN(CC(=O)O)CC(=O)O | inactive | –
5 | CC(=O)Oc1cc2c(s1)CCN(C(C(=O)C1CC1)c1ccccc1F)C2 (configuration not stated) | inactive | –
6 | CCCCCCCCCCCCCCCC[N+](C)(C)CC | inactive | –
7 | Cc1c(N)cccc1C(F)(F)F | inactive | –
8 | Cc1c(C)c2c(c(C)c1OC(=O)c1cccnc1)CC[C@@](C)(CCC[C@H](C)CCC[C@H](C)CCCC(C)C)O2 | inactive | –
9 | O=C(O)c1cc(=O)c2ccccc2o1 | inactive | –
10 | CCN(CC)C(=O)c1cc(S(=O)(=O)Cc2ccccc2)c(N2CCC(c3ccccc3)CC2)cc1N(CC)CCN(C)C | inactive | –
11 | CN1CCN2c3ccccc3Cc3ccccc3C2C1 (configuration not stated) | inactive | –
12 | Cc1c(F)c(N2CCNC(C)C2)cc2c1c(=O)c(C(=O)O)cn2C1CC1 (configuration not stated) | inactive | –
13 | O=C(O)c1cc(-c2ccc(F)cc2F)ccc1O | inactive | –
14 | CC[N+](CC)(CC)CCOc1ccc(/C=C/c2ccccc2)cc1 | inactive | –
15 | O=c1[nH]c(=O)n([C@H]2C[C@H](O)[C@@H](CO)O2)cc1F | inactive | –
16 | Cc1cccc(C(=O)O)c1O | inactive | –
17 | CCCCCCCCCCC[C@@H](C[C@@H]1OC(=O)[C@H]1CCCCCC)OC(=O)[C@H](CC(C)C)NC=O | inactive | –
18 | Cc1cc(=O)oc2cc(O)cc(O)c12 | inactive | –
19 | CCCCCCCC/C=C\CCCCCCCCN | inactive | –

Row | Compound | Potency | activity change, negative = inhibition
20 | Cc1cc(C(C)(C)C)cc(C)c1CC1=NCCN1 | inactive | –
21 | C#CC1(O)CC[C@H]2[C@@H]3CCC4=CCCC[C@@H]4[C@H]3CC[C@@]21C (some centres not stated) | inactive | –
22 | C=C(CC)C(=O)c1ccc(OCC(=O)O)c(Cl)c1Cl | inactive | –
23 | CC(C)Cn1cnc2c(N)nc3ccccc3c21 | – | -5.48% [at 19 µM] (inactive)
24 | C[C@H]1NCc2cc(-c3ccc4c(=O)c(C(=O)O)cn(C5CC5)c4c3OC(F)F)ccc21 | – | -0.849% [at 19 µM] (inactive)
25 | CC(C)=CCC1=C(O)c2ccccc2C(=O)C1=O | inactive | –
26 | CC(C)=CCNc1ncnc2c1ncn2[C@@H]1O[C@H](CO)[C@@H](O)[C@H]1O | inactive | –
27 | CCOC(=O)NNc1ccc(N(CC)CC(C)O)nn1 (configuration not stated) | inactive | –
28 | O=C(O)[C@H](O)[C@@H](O)[C@H](O[C@@H]1O[C@H](CO)[C@H](O)[C@H](O)[C@H]1O)[C@H](O)CO | inactive | –
29 | CCCCCCCCCCCCOCCOCCOCCOCCOCCOCCOCCOCCOCCO | inactive | –
30 | CC(CCc1ccccc1)NCC(O)c1ccc(O)c(C(N)=O)c1 (configuration not stated) | inactive | –
31 | CCCCC/C=C\C/C=C\CCCCCCCC(=O)O | inactive | –
32 | CCCCCCCCCCCCCC[N+](C)(C)C | inactive | –
33 | C#C[C@]1(OC(C)=O)CC[C@H]2[C@@H]3CCC4=C/C(=N/O)CC[C@@H]4[C@H]3CC[C@@]21CC | inactive | –
34 | CCCCCCCCCCCCCC[N+](C)(C)Cc1ccccc1 | inactive | –
35 | CCOC(=O)Cn1cccc1-c1nc(-c2ccc(OC)cc2)c(-c2ccc(OC)cc2)s1 | inactive | –
36 | Cc1c(C)c2c(c(C)c1O)CC[C@@](C)(CCC[C@H](C)CCC[C@H](C)CCCC(C)C)O2 | inactive | –
37 | O[C@@H]([C@H](O)[C@H](O)CBr)[C@H](O)CBr | inactive | –
